Screening data (PubChem)
Hits are enriched below; roughly 0.63% of the tested compounds scored in any of these assays.
ASM inhibitor: human S-ASM enzyme inhibition; placental ASM, HMU-PC fluorogenic substrate, 60 min; Potency, µM (top dose mostly 57.5 µM), most hits filed as inhibitors; AID 504937; hit rate 0.006% among 340,000; P17405; active = well fitted inhibition curve with a large enough effect; inconclusive = small, poorly fitted or top-dose-only effect; inactive = no such curve, though single readings can be large or run the other way
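HMU-PC0 cleavage (9 uM final) by human placental ASM, 60 min at 37 °C following 10 min compound exposure at RT; stopped at pH 10, fluorescence Ex 386/Em 447 nm.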
TSHR antagonist: blocks TSH signaling through the human TSH receptor | TSHR-expressing cells, TSH-stimulated cAMP HTRF, 2 h; hits give low values | P16473 | activity change, negative = inhibition, % at 11.5 µM | hit rate 0.2% among 330,000;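 active = activity change below a set negative limit, meaning inhibition stronger than a set level, cut at about -70% in these data; inconclusive = activity change between two set negative limits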
Target sequence (P16473 whole entry, looked up): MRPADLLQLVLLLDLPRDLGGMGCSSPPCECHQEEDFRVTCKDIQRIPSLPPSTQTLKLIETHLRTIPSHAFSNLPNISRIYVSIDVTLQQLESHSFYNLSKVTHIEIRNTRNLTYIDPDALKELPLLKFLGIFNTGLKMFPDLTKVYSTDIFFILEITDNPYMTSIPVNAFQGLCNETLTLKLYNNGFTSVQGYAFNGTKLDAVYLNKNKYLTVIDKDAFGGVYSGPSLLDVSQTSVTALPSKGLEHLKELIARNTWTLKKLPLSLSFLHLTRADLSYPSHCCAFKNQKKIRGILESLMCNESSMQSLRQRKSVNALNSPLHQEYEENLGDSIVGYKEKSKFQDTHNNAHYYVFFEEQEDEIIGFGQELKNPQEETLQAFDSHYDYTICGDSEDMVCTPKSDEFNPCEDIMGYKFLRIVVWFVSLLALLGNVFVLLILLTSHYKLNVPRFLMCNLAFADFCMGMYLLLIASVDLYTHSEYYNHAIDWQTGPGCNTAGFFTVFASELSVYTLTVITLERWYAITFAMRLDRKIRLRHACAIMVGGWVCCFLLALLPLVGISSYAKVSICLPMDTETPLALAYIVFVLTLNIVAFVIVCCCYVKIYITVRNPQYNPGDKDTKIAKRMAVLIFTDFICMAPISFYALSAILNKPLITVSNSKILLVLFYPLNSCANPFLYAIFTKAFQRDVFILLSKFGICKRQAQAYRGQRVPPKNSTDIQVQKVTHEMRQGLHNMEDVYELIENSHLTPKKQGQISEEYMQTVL
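Freshly harvested TSHR cells receive pin-tooled compound, then EC80 TSH at 4nM final. After 2 hours at 37 deg C, antibody in lysis buffer and cAMP-d2 are added; 30 minutes at ambient temperature precede the HTRF read.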
gsp agonist: activates gsp, the McCune-Albright syndrome mutation; AID 624287; Potency, µM (series often up to 76.9 µM), usual class: activators; gsp mutant cells, cAMP HTRF, 30 min; hit rate 0.13% among 340,000; active = well fitted activation curve with a large enough effect; inconclusive = small, poorly fitted or top-dose-only effect, or another doubt; inactive = no such curve, though single readings can be large or run the other way; cell line not stated here;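 note: phosphodiesterase inhibitor Ro 20-1724 added with compounds to block cAMP breakdown; nearly all actives have a fitted effect of over 60% in size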
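Cells in DMEM/10% FBS with G418 were pretreated with compounds in DMSO plus […] (300 uM stock) for 30 min at 37C. cAMP was measured by HTRF (cAMP-d2 plus anti-cAMP antibody-K) after 30 min at room temperature.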
gsp antagonist: antagonizes gsp, the McCune-Albright syndrome mutation; AID 624288; Potency, µM (series often up to 76.9 µM), actives largely listed as inhibitors; gsp-mutant cells, cAMP HTRF, 30 min; hit rate 0.4% among 340,000; calls by dose curve; cell line not stated here;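 note: intracellular cAMP measured with PDE inhibitor Ro 20-1724 present during compound exposure; nearly all actives have a fitted effect of over 65% in size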
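HTRF cAMP measurement after 30 min RT detection following 30 min, 37C compound treatment alongside […] (added as 300 uM solution) in G418-selected cells seeded at 2000/well and grown 16–24 h.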
Large screens that a line does not name were inactive.

CCOC(=O)CN1C(=O)N[C@H](c2ccc(Br)cc2)C(C(C)=O)=C1C	none (no result: gsp agonist)
CC1(C)Cc2c(cnn2-c2cccc(F)c2)C(NC(=O)CCc2cnccn2)C1 (stereo unspecified)	none
COc1cccc(NC(=O)CN2C(=O)CSc3ccc(S(=O)(=O)N4CCOCC4)cc32)c1	none
Cc1ccc(-c2nnc(N3CCN(C(=O)COc4cccc(C)c4)CC3)c3ccccc23)cc1	gsp antagonist inconclusive
O=C(O)c1cc(NC(=O)c2ccc(Cl)c([N+](=O)[O-])c2)cc(C(=O)O)c1	none
NC(=O)c1cc(S(=O)(=O)NCc2cccs2)cs1	none
CN1c2ccsc2C(O)=C(C(=O)Nc2ccccc2)S1(=O)=O	gsp antagonist inconclusive
CCn1c(=S)sc2c(=O)n(CC(=O)Nc3ccccc3OC)c(C)nc21	ASM inhibitor inconclusive, TSHR antagonist -134
Nc1c(C(=O)Nc2ccc(Cl)cc2)sc2nc(N3CCOCC3)c3c(c12)CCCC3	gsp agonist 10µM
O=C(COC(=O)/C=C/c1cccc(C(F)(F)F)c1)NCCN1C(=O)CSC1=O	none
CCN(CC)S(=O)(=O)c1cccc(NC(=O)Nc2cccc(C(F)(F)F)c2)c1	TSHR antagonist -74, gsp antagonist 32µM
CCOC(=O)c1ccc(NC(=O)c2nc(S(=O)(=O)Cc3ccccc3)ncc2Cl)cc1	TSHR antagonist inconclusive
Brc1cc2c(cc1Br)OCCOCCOCCOCCO2	none
Cc1c(C(=O)Nc2ccc(F)cc2)c2ccccn2c1CCc1ccncc1	gsp antagonist 11.2µM
Cc1cccc(C)c1NS(=O)(=O)c1ccc(NC(=O)c2ccc(Cl)c([N+](=O)[O-])c2)cc1	gsp agonist inconclusive, gsp antagonist 25µM
COc1cc(/C=C(/C#N)c2ccc(F)cc2)ccc1OCc1ccc(C(=O)O)o1	gsp antagonist 40µM
COC(=O)c1cccc(NC(=S)NCc2ccc(F)cc2)c1	none
O=C(Nc1ccc(C(=O)c2ccccc2)cc1)c1ccccc1	gsp antagonist 40µM
CCCCc1ccc(NS(=O)(=O)c2cccc(C(=O)N3CCNC(=O)C3)c2)cc1	none
Cc1cc2cc(CCNC(=O)c3ccc(S(=O)(=O)N4CCCC4)cc3)c(=O)[nH]c2cc1C	TSHR antagonist -77
O=C1Nc2cccnc2N(C(=O)CCl)c2ccccc21	none
CCn1c(NC(C)=O)c(-c2ccccc2Cl)c(=O)c2ccccc21	none
Cc1ccc(CNC(=O)COC(=O)C2CCN(S(=O)(=O)c3cccs3)CC2)cc1	gsp agonist inconclusive, gsp antagonist 35µM
CCOc1ccccc1N1CCN(C(=O)c2ccc3nc(N)sc3c2)CC1	none (no result: TSHR antagonist)
O=C(CSc1nnc2c(Cl)cc(Cl)cn12)NC1CCS(=O)(=O)C1 (stereo unspecified)	gsp agonist 10µM
Cc1ccc(-c2c(C(=O)N/N=C/c3ccc4c(c3)OCO4)nnn2-c2nonc2N)cc1	gsp antagonist 25µM
NC(=O)C1CCN(c2nc(-c3ccc(Cl)cc3)cs2)CC1	none (no result: ASM inhibitor, gsp agonist, gsp antagonist)
CS(=O)(=O)Nc1ccc(C2=NN(C(=O)C3CCCCC3)C(c3cccs3)C2)cc1 (stereo unspecified)	gsp antagonist 25µM
CCOC(=O)CSC1=NC(=O)/C(=C\c2ccc(Cl)cc2)S1	gsp antagonist 32µM
OCCN1CCN(CC(O)C(F)(F)F)CC1 (stereo unspecified)	none
CCOc1ccccc1C(=O)Nc1ccc(C(=O)c2ccccc2)cc1	gsp antagonist 25µM
O=C(CC(=O)c1ccccc1)CC(O)(C=Cc1ccccc1)c1ccccc1 (stereo unspecified)	none (no result: TSHR antagonist)
Cc1cc(Cn2nnc3ccccc32)c(O)c(C(C)(C)C)c1	none
O=C(CSc1ccc(Cl)cc1)N1CCC(c2nc3ccccc3s2)CC1	gsp antagonist 32µM
Cc1cccc(NC(=O)CN(C)S(=O)(=O)c2ccc(Cl)cc2)n1	none
O=C(CS(=O)c1ccc(C(F)(F)F)cc1[N+](=O)[O-])Oc1ccccc1 (stereo unspecified)	TSHR antagonist -71
CN1CCOc2ccc(S(=O)(=O)N3CCN(S(=O)(=O)c4c(F)cccc4F)CC3)cc21	none (no result: ASM inhibitor, gsp agonist, gsp antagonist)
O=C(CCSc1ccc(Cl)cc1)N1CCN(S(=O)(=O)c2ccccc2)CC1	none
CN1c2ccccc2C(O)=C(C(=S)Nc2ccc(Cl)cc2)S1(=O)=O	gsp antagonist 28.2µM
Clc1ccc(Oc2cnns2)c(Cl)c1	none
Cc1ccc(-c2nc3ncccc3o2)cc1NC(=O)c1cccs1	gsp antagonist 35µM
COC(=O)C1=C(C)N(Cc2ccccc2)C(=NCc2ccc(OC)cc2)N[C@H]1c1ccc(Br)cc1	none (no result: ASM inhibitor, gsp agonist, gsp antagonist)
COc1ccc(Br)cc1CN(C)C(=O)CNC(=O)c1ccc2ccccc2c1	gsp antagonist 31.6µM
c1ccc2c(c1)[nH]c1c(NCC3CCCO3)ncnc12 (stereo unspecified)	gsp antagonist 35µM
CCS(=O)(=O)c1nc(S(=O)(=O)c2ccc(Cl)cc2)c(N2CCN(C)CC2)s1	gsp agonist inconclusive
COC(=O)CN1C(=O)COc2ccc(S(=O)(=O)N3CCOCC3)cc21	none
Cc1cccc(CNC(=O)Cn2ccc3cc(S(=O)(=O)N4CCCC4)ccc32)c1	none
CC(C)C(=O)N1N=C(c2ccc(NS(C)(=O)=O)cc2)CC1c1cccs1 (stereo unspecified)	none
CC(=O)NC(c1ccco1)c1cc(Cl)c2ccc(N3CCCCC3)nc2c1O (stereo unspecified)	none (no result: ASM inhibitor, gsp agonist, gsp antagonist)
Cc1cccc(NC(=O)c2ccccc2OCC(=O)c2ccccc2)c1	none
O=[N+]([O-])c1ccc(O)c(Nc2ncnc3ccc(Br)cc23)c1	TSHR antagonist inconclusive, gsp antagonist 35.5µM
CCC(C)NC(=O)CN1C(=O)CSc2ccc(S(=O)(=O)N3CCCC3)cc21 (stereo unspecified)	TSHR antagonist -125
NC(=O)c1cc(S(=O)(=O)NCc2cccc(Br)c2)cs1	none
CNC(=O)c1c[nH]n2c(=O)c(Cc3ccccc3F)c(C)nc12	gsp antagonist 11µM
COc1ccc(-c2nnc(NC(=O)c3ccc4c(c3)OCCO4)o2)cc1	TSHR antagonist -95
COc1cc(NC(=O)c2ccccc2[N+](=O)[O-])ccc1NC(=O)c1cc2ccccc2o1	gsp antagonist 22µM (no result: TSHR antagonist)
COc1ccc(NC(=O)C2CCCN2c2nn3c(=O)cc(C)nc3s2)cc1 (stereo unspecified)	gsp agonist 22µM
O=C(O)c1ccc2c3c(cccc13)C(=O)N(c1ccccc1)C2=O	none
CN(CC(=O)Nc1nc2ccccc2s1)S(=O)(=O)c1ccc(Cl)cc1	gsp antagonist 31.6µM
S=c1[nH]cc(Oc2ccc(Cl)cc2Cl)c(=S)[nH]1	gsp agonist 20µM (no result: TSHR antagonist)
Cc1cc(/C=C2\SC(=S)NC2=O)c(C)n1-c1ccccc1	none
S=C(NCC1CCCO1)N1CCN(c2nc(-c3ccc(Cl)cc3)cs2)CC1 (stereo unspecified)	gsp antagonist 50µM
O=C(NC1CCCCC1)c1cc(-c2ccc(O)cc2)on1	none
CCOC(=O)c1ccccc1NC(=O)Cn1cnc2c1c(=O)n(C)c(=O)n2C	gsp agonist 28µM
